This is a sample that favours compounds with a hit; in the whole collection about 5.4% have one here.
SKKanGAS inh: SKKanGAS growth inhibition. S. pyogenes SKKanGAS, kanamycin growth, BacTiter-Glo, 6 h. inhibition, % at 7.5 µM. 1.3% of 300,000 active;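 active = mean replicate score, as percent of positive control median, at least 50; inconclusive = mean below 50 but one replicate at or above 50; inactive = mean and every replicate below 50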;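 note: strain carries kanamycin resistance gene driven by streptokinase promoter and grows in 40 µg/ml kanamycin; loss of luminescence reflects streptokinase promoter inhibition or plain growth inhibition; 0% = median of DMSO wells and 100% = positive control at its reference dose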
Beta apoptosis: beta cell apoptosis inhibition; INS-1E cytokine-induced death, ATP luminescence, 48 h; percent of positive-control rescue, neutral wells zero; protection from apoptosis, % (test concentration not listed); 0.8% of 300,000 active;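 active = Every replicate reaches about 75%, or at least half do and their mean reaches it too, limit read from the data; inconclusive = At least half of replicates reach the limit but their mean does not; inactive = Under half of replicates reach the limit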;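 note: 0% = cytokine-treated negative control wells and 100% = positive control rescue; higher means more ATP so stronger rescue from cytokine killing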
Calb FLC: C. albicans growth modulation with fluconazole; C. albicans CaCi-2 (fluconazole-resistant clinical isolate) + fluconazole, Alamar Blue growth, 48 h; 0.57% of 300,000 active; growth inhibition, % (concentration not given with the values);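 active = growth inhibition above about 58% in most replicates, limit read from the data, passing the limit was not always enough; inconclusive = exactly half the replicates above a set limit; inactive = most replicates below a set limit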;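 note: all wells also contain fluconazole at 8 µg/ml as a sub-toxic cotreatment; 0% = median of DMSO wells and 100% = median of geldanamycin control wells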
CSC inhib: blocks cancer stem cells | inhibition, % at 7.5 µM | cancer stem cell-like cells viability, luminescence | 1.1% of 300,000 active; in the data active = inhibition above about 75%; inconclusive = no clear call, values can overlap the other calls; tested in HMLE shEcad cells
MPTP inh: blocks calcium-induced mitochondrial swelling | isolated mouse mitochondria, Ca2+ swelling absorbance, 30 min | AID 602449 | inhibition, % at 10 µM | 1.4% of 360,000 active;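 active = inhibition of 50% or more, scaled per plate between neutral and stimulator controls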;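 note: 0% = DMSO wells given calcium and 100% = 1 mM EGTA wells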
Mdm2-MdmX inh: disrupts the human Mdm2-MdmX interaction; inhibition, % at 8 µM; AID 485346; 3% of 330,000 active; SaOS-2 split-luciferase Mdm2/MdmX complementation, luminescence; O15151+Q00987;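 active = inhibition of at least 50% at 8 µM in the primary screen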
Target sequence (O15151 whole entry, looked up): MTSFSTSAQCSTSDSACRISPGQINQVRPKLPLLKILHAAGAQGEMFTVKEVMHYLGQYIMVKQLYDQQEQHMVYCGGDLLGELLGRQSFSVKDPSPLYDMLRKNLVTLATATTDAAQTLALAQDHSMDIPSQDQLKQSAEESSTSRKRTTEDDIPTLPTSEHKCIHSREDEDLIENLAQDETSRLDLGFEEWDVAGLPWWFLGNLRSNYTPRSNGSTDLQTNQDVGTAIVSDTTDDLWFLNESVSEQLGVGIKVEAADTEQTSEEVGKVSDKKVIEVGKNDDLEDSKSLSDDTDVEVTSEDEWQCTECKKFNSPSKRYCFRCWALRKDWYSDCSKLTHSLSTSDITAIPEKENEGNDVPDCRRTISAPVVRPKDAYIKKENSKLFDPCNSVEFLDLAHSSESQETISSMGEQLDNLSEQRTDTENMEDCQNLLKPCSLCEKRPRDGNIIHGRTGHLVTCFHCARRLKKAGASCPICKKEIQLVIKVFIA
Target sequence (Q00987 whole entry, looked up): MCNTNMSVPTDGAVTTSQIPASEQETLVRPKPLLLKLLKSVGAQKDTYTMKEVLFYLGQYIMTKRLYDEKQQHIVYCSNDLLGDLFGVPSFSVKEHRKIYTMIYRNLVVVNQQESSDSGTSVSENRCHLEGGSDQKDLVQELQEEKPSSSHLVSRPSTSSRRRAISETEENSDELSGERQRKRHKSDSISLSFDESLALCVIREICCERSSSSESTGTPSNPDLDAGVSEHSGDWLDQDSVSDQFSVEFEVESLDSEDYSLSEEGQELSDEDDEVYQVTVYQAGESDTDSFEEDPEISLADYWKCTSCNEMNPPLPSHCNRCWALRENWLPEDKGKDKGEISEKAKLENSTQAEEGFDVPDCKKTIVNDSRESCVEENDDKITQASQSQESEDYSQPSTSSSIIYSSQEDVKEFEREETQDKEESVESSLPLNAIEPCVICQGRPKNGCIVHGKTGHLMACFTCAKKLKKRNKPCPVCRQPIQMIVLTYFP
Rh123 counter: mitochondrial membrane potential, counter-screen; isolated mitochondria, Rhodamine 123 fluorescence; shares compounds with MPTP inh; 78% of 5,000 active; inhibition, % at 10 µM; in the data active = inhibition above about 22%;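 note: 0% = DMSO vehicle and 100% = positive control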
MPTP swell DR: MPTP inhibition, dose response swelling confirmation; shares compounds with MPTP inh; isolated mitochondria swelling, absorbance; IC50, µM; 58% of 780 active; AID 651561; in the data active = IC50 below about 20 µM
MPTP cs DR: counter-screen for mitochondrial permeability transition pore inhibitors, dose response | shares compounds with MPTP inh | isolated mitochondria counterscreen, fluorescence read-out | IC50, µM | 49% of 780 active; in the data active = IC50 below about 80 µM
* marks the source's active call; other numbers are inactive results; i = inactive; ? = inconclusive; . = no result shown.

SMILES	SKKanGAS inh	Beta apoptosis	Calb FLC	CSC inhib	MPTP inh	Mdm2-MdmX inh	Rh123 counter	others
Cc1cc(C(=O)CSc2nc3ccccc3[nH]2)c(C)n1Cc1ccco1	-17	47	-31	9	86*	26	83*
COc1ccc(-n2c(SCC(=O)Nc3cccc4ccccc34)nc(O)cc2=O)cc1	32	-11	9	-10	4	13	.
C(=C\c1nc(N2CCCC2)c2ccccc2n1)/c1ccccc1	25	35	-4	36	90*	19	95*
O=C(Nc1ccc(F)cc1)Nc1csc2ccccc12	-10	23	8	11	75*	28	91*
O=C(N/N=C\c1ccc(Cl)s1)c1ccc(Cn2cccn2)o1	-3	-4	2	3	0	8	.
C=CCS/C(N)=N\N=C\c1cc(Br)cc([N+](=O)[O-])c1O	31	1	12	25	53*	24	51*
CC(C)(C)C(=O)C1=C(O)C(=O)N(c2ccccc2)C1c1ccccc1 (configuration not stated)	3	0	18	0	0	21	.
O=c1c2ccccc2nc2n1CC/C2=C\N1CCN(c2ccc([N+](=O)[O-])cc2)CC1	-17	-1	8	-7	4	21	.
CC(C)(CNC(=S)NCCc1ccccc1)CNC(=S)NCCc1ccccc1	-9	.	5	.	80*	.	85*
Cc1ccc(-n2ncc3c(SCc4cccnc4)ncnc32)c(C)c1	2	.	47	.	88*	.	82*
N#Cc1cccnc1N1CCN(C(=O)c2cccc3c2C(=O)c2ccc(-c4ccc(F)cc4OCc4ccccc4)cc2S3(=O)=O)CC1	.	4	.	.	-1	-2	.
CCOC(=O)/C=c1\s/c(=C\c2ccc3c(c2)OCCO3)c(=O)n1CC(=O)NCC1CCCO1 (configuration not stated)	2	-10	26	0	-2	17	.
CC(C)(C)OC(=O)N1CCCC(C(=O)Nc2ccc(C(=O)NC3CC3)cc2)C1 (configuration not stated)	.	.	.	.	168*	.	3	MPTP swell DR=>100;MPTP cs DR=>80
COCCn1c(C)cc(C(=O)CSc2ccc(NC(C)=O)cc2)c1C	-5	3	-1	4	0	35	.
CCOc1ccc(NC(=S)NNC(=S)Nc2cccc(C(F)(F)F)c2)cc1	51*	24	2	34	80*	6	57*
COc1cccc(-c2csc(N3CCN(C(=S)Nc4ccc(Cl)cc4)CC3)n2)c1	27	-1	1	4	64*	15	70*
CC(C)(C)c1ccc(S(=O)(=O)Nc2ccc(Cc3ccncc3)cc2)cc1	25	37	0	20	73*	28	74*
CCc1ccccc1NCC(=O)Nc1ccc(Cl)c(C(F)(F)F)c1	-1	.	-26	.	69*	41	86*
CN(Cc1ccccc1)S(=O)(=O)c1ccc(OCC(=O)N2CCC(C(N)=O)CC2)cc1	-3	0	1	-5	1	4	.
Cc1c(NN=C(C#N)C#N)c(=O)n(-c2ccccc2)n1C	7	0	-10	-5	0	32	.
O=C1C=C(NC(=O)Nc2ccc(Cl)c(Cl)c2)CCC1	?	2	-12	0	91*	6	98*
C/C(=N\OCC(=O)Nc1nc2ccccc2s1)c1ccccc1	8	-5	-15	4	14	17	.
Fc1ccccc1CNCCC(Cc1ccccc1)c1ccc2c(c1)OCO2 (configuration not stated)	-12	-10	-67	-17	85*	25	-1	MPTP swell DR=5.4*;MPTP cs DR=16*
CCN(CC)S(=O)(=O)c1ccc(O)c(C(=O)OCC(=O)Nc2ccc(OC(F)(F)F)cc2)c1	2	-2	6	12	102*	20	84*
Cn1c2ccccc2c(=O)c2c(=O)n(Cc3ccco3)c(-c3ccc(Cl)cc3Cl)nc21	9	1	33	-10	.	26	.
CN(C)CCCN(C(=O)c1ccc(Br)s1)c1nc2cc3c(cc2s1)OCCO3	-2	.	-7	-6	76*	42	-26
